{"source": "PubChem BioAssay AID1159580", "about": "(chemical genetic matrix, 2015)", "test": "chemical genetic growth profiling, strain panel (AID 1159580);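 also: tested at 20 µM; growth read once vehicle control cultures reached saturation at 30 °C; 1 = growth at the plate median or of vehicle wells; lower values mean less growth of the strain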", "conditions": "growth OD", "note": "The whole screen tested about 5,500 compounds, of which about 2,000 (36%) were called active. Roughly 18% stayed inconclusive and do not appear here. This is one part of the list. Unmarked numbers belong to inactive results. Rule as the data show it: active = normalized growth mostly below about 0.91 (no sharp cut-off); inconclusive = no clear call, values can overlap the other calls; inactive = mostly above about 0.92.", "data": [{"smiles": "CC(=O)OC1CCC2C3CCc4cc(O)ccc4C3CCC12C", "note": "(stereo unspecified)", "values": [{"measurement": "normalized growth", "setting": "S. cerevisiae deletion strains, locus YJR075W, strain HOC1, hits give low values", "value": 0.919}, {"measurement": "normalized growth", "setting": "S. cerevisiae deletion strains, locus YKL009W, strain mrt4, hits give low values", "value": 0.923}, {"measurement": "normalized growth", "setting": "S. cerevisiae deletion strains, locus YKL068W, hits give low values", "value": 1.01}, {"measurement": "normalized growth", "setting": "S. cerevisiae deletion strains, locus YKL085W, strain MDH1 (second series), hits give low values", "value": 0.98}, {"measurement": "normalized growth", "setting": "S. cerevisiae deletion strains, locus YKL085W, strain MDH1, hits give low values", "value": 0.98}, {"measurement": "normalized growth", "setting": "S. cerevisiae deletion strains, locus YKL160W, strain elf1, hits give low values", "value": 0.904}, {"measurement": "normalized growth", "setting": "S. cerevisiae deletion strains, locus YKL190W, strain CNB1, hits give low values", "value": 1.01}, {"measurement": "normalized growth", "setting": "S. cerevisiae deletion strains, locus YKR001C, strain vps1, hits give low values", "value": 0.977}, {"measurement": "normalized growth", "setting": "S. cerevisiae deletion strains, locus YKR026C, strain gcn3, hits give low values", "value": 0.998}, {"measurement": "normalized growth", "setting": "S. cerevisiae deletion strains, locus YKR091W, strain srl3, hits give low values", "value": 1}, {"measurement": "normalized growth", "setting": "S. cerevisiae deletion strains, locus YLL001W, strain dnm1, hits give low values", "value": 0.963}, {"measurement": "normalized growth", "setting": "S. cerevisiae deletion strains, locus YLL026W, hits give low values", "value": 0.996}, {"measurement": "normalized growth", "setting": "S. cerevisiae deletion strains, locus YLL041C, strain sdh2, hits give low values", "value": 1.02}, {"measurement": "normalized growth", "setting": "S. cerevisiae deletion strains, locus YLR027C, strain aat2, hits give low values", "value": 0.976}, {"measurement": "normalized growth", "setting": "S. cerevisiae deletion strains, locus YLR039C, strain RIC1, hits give low values", "value": 0.86}, {"measurement": "normalized growth", "setting": "S. cerevisiae deletion strains, locus YLR058C, strain SHM2, hits give low values", "value": 0.971}, {"measurement": "normalized growth", "setting": "S. cerevisiae deletion strains, locus YLR102C, strain apc9, hits give low values", "value": 1.02}, {"measurement": "normalized growth", "setting": "S. cerevisiae deletion strains, locus YLR113W, strain HOG1, hits give low values", "value": 0.918}, {"measurement": "normalized growth", "setting": "S. cerevisiae deletion strains, locus YLR221C, strain rsa3, hits give low values", "value": 0.949}, {"measurement": "normalized growth", "setting": "S. cerevisiae deletion strains, locus YLR258W, strain gsy2, hits give low values", "value": 0.978}, {"measurement": "normalized growth", "setting": "S. cerevisiae deletion strains, locus YLR262C, strain YPT6 (second series), hits give low values", "value": "0.856 (active)"}, {"measurement": "normalized growth", "setting": "S. cerevisiae deletion strains, locus YLR262C, strain YPT6, hits give low values", "value": 0.832}, {"measurement": "normalized growth", "setting": "S. cerevisiae deletion strains, locus YLR268W, strain sec22, hits give low values", "value": 0.97}, {"measurement": "normalized growth", "setting": "S. cerevisiae deletion strains, locus YLR320W, strain mms22, hits give low values", "value": 0.922}, {"measurement": "normalized growth", "setting": "S. cerevisiae deletion strains, locus YLR330W, strain CHS5, hits give low values", "value": 1.02}, {"measurement": "normalized growth", "setting": "S. cerevisiae deletion strains, locus YLR342W, strain FKS1 (second series), hits give low values", "value": 0.891}, {"measurement": "normalized growth", "setting": "S. cerevisiae deletion strains, locus YLR342W, strain FKS1, hits give low values", "value": "0.886 (active)"}, {"measurement": "normalized growth", "setting": "S. cerevisiae deletion strains, locus YLR357W, strain rsc2, hits give low values", "value": "0.848 (active)"}, {"measurement": "normalized growth", "setting": "S. cerevisiae deletion strains, locus YLR370C, strain arc18, hits give low values", "value": 0.98}, {"measurement": "normalized growth", "setting": "S. cerevisiae deletion strains, locus YLR371W, strain rom2, hits give low values", "value": 1.01}, {"measurement": "normalized growth", "setting": "S. cerevisiae deletion strains, locus YLR384C, strain iki3, hits give low values", "value": 0.964}, {"measurement": "normalized growth", "setting": "S. cerevisiae deletion strains, locus YLR418C, strain cdc73, hits give low values", "value": 0.941}, {"measurement": "normalized growth", "setting": "S. cerevisiae deletion strains, locus YML016C, strain PPZ1, hits give low values", "value": 1}, {"measurement": "normalized growth", "setting": "S. cerevisiae deletion strains, locus YML032C, strain rad52, hits give low values", "value": 0.954}, {"measurement": "normalized growth", "setting": "S. cerevisiae deletion strains, locus YML120C, strain ndi1, hits give low values", "value": 0.98}, {"measurement": "normalized growth", "setting": "S. cerevisiae deletion strains, locus YML124C, strain tub3, hits give low values", "value": 1.01}, {"measurement": "normalized growth", "setting": "S. cerevisiae deletion strains, locus YMR058W, strain fet3, hits give low values", "value": 0.983}, {"measurement": "normalized growth", "setting": "S. cerevisiae deletion strains, locus YMR078C, strain ctf18, hits give low values", "value": 1.02}, {"measurement": "normalized growth", "setting": "S. cerevisiae deletion strains, locus YMR125W, strain sto1, hits give low values", "value": 0.927}, {"measurement": "normalized growth", "setting": "S. cerevisiae deletion strains, locus YMR129W, hits give low values", "value": 1.01}, {"measurement": "normalized growth", "setting": "S. cerevisiae deletion strains, locus YMR205C, strain PFK2, hits give low values", "value": 0.954}, {"measurement": "normalized growth", "setting": "S. cerevisiae deletion strains, locus YMR223W, strain ubp8, hits give low values", "value": 0.969}, {"measurement": "normalized growth", "setting": "S. cerevisiae deletion strains, locus YMR231W, strain pep5, hits give low values", "value": 1.01}, {"measurement": "normalized growth", "setting": "S. cerevisiae deletion strains, locus YMR263W, strain SAP30, hits give low values", "value": 0.919}, {"measurement": "normalized growth", "setting": "S. cerevisiae deletion strains, locus YMR307W, strain GAS1, hits give low values", "value": "0.54 (active)"}, {"measurement": "normalized growth", "setting": "S. cerevisiae deletion strains, locus YNL067W, strain RPL9B, hits give low values", "value": 0.945}, {"measurement": "normalized growth", "setting": "S. cerevisiae deletion strains, locus YNL071W, strain lat1, hits give low values", "value": 0.994}, {"measurement": "normalized growth", "setting": "S. cerevisiae deletion strains, locus YNL153C, strain GIM3, hits give low values", "value": 0.891}, {"measurement": "normalized growth", "setting": "S. cerevisiae deletion strains, locus YNL183C, strain NPR1, hits give low values", "value": 0.885}, {"measurement": "normalized growth", "setting": "S. cerevisiae deletion strains, locus YNL209W, strain ssb2, hits give low values", "value": 0.982}, {"measurement": "normalized growth", "setting": "S. cerevisiae deletion strains, locus YNL233W, strain BNI4, hits give low values", "value": "0.806 (active)"}, {"measurement": "normalized growth", "setting": "S. cerevisiae deletion strains, locus YNL248C, strain rpa49, hits give low values", "value": 0.975}, {"measurement": "normalized growth", "setting": "S. cerevisiae deletion strains, locus YNL250W, strain rad50, hits give low values", "value": 1.01}, {"measurement": "normalized growth", "setting": "S. cerevisiae deletion strains, locus YNL271C, strain bni1, hits give low values", "value": 1.02}, {"measurement": "normalized growth", "setting": "S. cerevisiae deletion strains, locus YNL298W, strain CLA4, hits give low values", "value": 0.973}, {"measurement": "normalized growth", "setting": "S. cerevisiae deletion strains, locus YNL307C, strain MCK1, hits give low values", "value": 1}, {"measurement": "normalized growth", "setting": "S. cerevisiae deletion strains, locus YNL322C, strain KRE1 (second series), hits give low values", "value": 0.973}, {"measurement": "normalized growth", "setting": "S. cerevisiae deletion strains, locus YNL322C, strain KRE1, hits give low values", "value": 0.963}, {"measurement": "normalized growth", "setting": "S. cerevisiae deletion strains, locus YNR049C, strain mso1, hits give low values", "value": 1.01}, {"measurement": "normalized growth", "setting": "S. cerevisiae deletion strains, locus YNR052C, strain pop2, hits give low values", "value": 1.01}, {"measurement": "normalized growth", "setting": "S. cerevisiae deletion strains, locus YOL006C, strain TOP1, hits give low values", "value": 0.942}, {"measurement": "normalized growth", "setting": "S. cerevisiae deletion strains, locus YOL012C, strain htz1", "value": 1.3}, {"measurement": "normalized growth", "setting": "S. cerevisiae deletion strains, locus YOL147C, strain pex11, hits give low values", "value": 1.02}, {"measurement": "normalized growth", "setting": "S. cerevisiae deletion strains, locus YOR001W, strain rrp6, hits give low values", "value": 0.966}, {"measurement": "normalized growth", "setting": "S. cerevisiae deletion strains, locus YOR061W, strain CKA2, hits give low values", "value": 1}, {"measurement": "normalized growth", "setting": "S. cerevisiae deletion strains, locus YOR069W, strain VPS5, hits give low values", "value": 1.01}, {"measurement": "normalized growth", "setting": "S. cerevisiae deletion strains, locus YOR070C, strain gyp1, hits give low values", "value": 0.989}, {"measurement": "normalized growth", "setting": "S. cerevisiae deletion strains, locus YOR080W, strain dia2, hits give low values", "value": 0.998}, {"measurement": "normalized growth", "setting": "S. cerevisiae deletion strains, locus YOR083W, strain WHI5, hits give low values", "value": 0.904}, {"measurement": "normalized growth", "setting": "S. cerevisiae deletion strains, locus YOR106W, strain vam3, hits give low values", "value": 0.94}, {"measurement": "normalized growth", "setting": "S. cerevisiae deletion strains, locus YOR136W, strain idh2, hits give low values", "value": 0.994}, {"measurement": "normalized growth", "setting": "S. cerevisiae deletion strains, locus YOR144C, strain elg1, hits give low values", "value": 1}, {"measurement": "normalized growth", "setting": "S. cerevisiae deletion strains, locus YOR184W, strain ser1, hits give low values", "value": 0.945}, {"measurement": "normalized growth", "setting": "S. cerevisiae deletion strains, locus YOR231W, strain MKK1, hits give low values", "value": 0.96}, {"measurement": "normalized growth", "setting": "S. cerevisiae deletion strains, locus YOR265W, strain rbl2, hits give low values", "value": 0.998}, {"measurement": "normalized growth", "setting": "S. cerevisiae deletion strains, locus YOR270C, strain vph1, hits give low values", "value": 0.924}, {"measurement": "normalized growth", "setting": "S. cerevisiae deletion strains, locus YOR290C, strain snf2, hits give low values", "value": 0.971}, {"measurement": "normalized growth", "setting": "S. cerevisiae deletion strains, locus YOR316C, strain cot1, hits give low values", "value": 1.02}, {"measurement": "normalized growth", "setting": "S. cerevisiae deletion strains, locus YPL051W, strain arl3, hits give low values", "value": 0.959}, {"measurement": "normalized growth", "setting": "S. cerevisiae deletion strains, locus YPL055C, strain LGE1, hits give low values", "value": 0.842}, {"measurement": "normalized growth", "setting": "S. cerevisiae deletion strains, locus YPL078C, strain atp4, hits give low values", "value": 0.91}, {"measurement": "normalized growth", "setting": "S. cerevisiae deletion strains, locus YPL106C, strain sse1, hits give low values", "value": "0.848 (active)"}, {"measurement": "normalized growth", "setting": "S. cerevisiae deletion strains, locus YPL240C, strain hsp82, hits give low values", "value": 1.01}, {"measurement": "normalized growth", "setting": "S. cerevisiae deletion strains, locus YPL241C, strain CIN2, hits give low values", "value": 1.02}, {"measurement": "normalized growth", "setting": "S. cerevisiae deletion strains, locus YPL256C, strain CLN2, hits give low values", "value": 0.931}, {"measurement": "normalized growth", "setting": "S. cerevisiae deletion strains, locus YPR119W, strain clb2, hits give low values", "value": 1}, {"measurement": "normalized growth", "setting": "S. cerevisiae deletion strains, locus YPR141C, strain kar3, hits give low values", "value": 1.02}, {"measurement": "normalized growth", "setting": "S. cerevisiae deletion strains, locus YPR163C, strain tif3, hits give low values", "value": 1.03}, {"measurement": "normalized growth", "setting": "S. cerevisiae deletion strains, locus YPR167C, strain met16, hits give low values", "value": 1.01}, {"measurement": "normalized growth", "setting": "S. cerevisiae deletion strains, strain wtn01, hits give low values", "value": 0.995}, {"measurement": "normalized growth", "setting": "S. cerevisiae strains, strain wild type, hits give low values", "value": 0.967}]}]}
